Test results as given in PubChem BioAssay (NCI).
This is part of a sample that, as a whole, favours compounds with a hit. Of some 83,000 tested, about 20% had one in any assay.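 Activity criterion: percent growth below 10, measured after cells in 96-well plates were exposed to a single compound concentration for 48 hours.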 Activity calls are given as the source filed them.

test system: KM12 colon; assay: NCI-60 one-dose screen, 48 h (100 = growth as untreated, 0 = no growth, -100 = all killed); details: 10 µM unless noted
Procedure: Growth inhibition of the KM12 human tumor cell line is measured as a screen for anti-cancer activity. Cells are grown in 96 well plates and exposed to the test compound for 48 hours. Compounds are tested at a single concentration, which is 10^-5 M for most compounds. The reported endpoint is percent growth (GI% or GIPRCNT), where numbers from 0 - 100% represent growth inhibition, and numbers from -100% - 0 represent cell death. For example, a value of 40 represents 60% growth inhibition. A value of 0 means no net growth occurred over the course of the experiment. A value of -40 indicates 40% of cells at the beginning of the experiment died by the end of the experiment. A value of -100 means all cells are dead at the end of the experiment.
NCI-60 Human Tumor Cell Lines Screen was performed using the standard one-dose NCI protocol, which is described in more detail at https://dtp.cancer.gov/discovery_development/nci-60/default.htm.
Compounds with GIPRCNT values below 10 were considered active. Activity score was based on GIPRCNT using the following formula: […]
Score is 0 for GIPRCNT values of 100 or above, 50 for GIPRCNT values of 0, and 100 for GIPRCNT values of -100.

| Compound | growth |
| --- | --- |
| CN1CCN(CCCOc2cccc3nc(Nc4cc(Cl)cc(Cl)c4)ccc23)CC1 | -71.9% (active) |
| N#Cc1c(N)n(CCNC(=O)c2ccccc2)c2nc3ccccc3nc12 | 114% (inactive) |
| O=c1cc(CSc2nnc(SCc3cc(=O)oc4c3ccc3ccccc34)o2)c2ccc3ccccc3c2o1 | 98.2% (inactive) |
| Clc1ccc2c(NCCNc3nc(N4CCOCC4)nc4ccccc34)ccnc2c1 | 13.3% (inactive) |
| COc1cc(CNc2oc(-c3ccccc3)c(-c3ccccc3)c2C#N)cc(CN2CCN(C)CC2)c1O | 66.7% (inactive) |
| Nc1nc2ccc3[nH]ncc3c2c2c1CCCC2 | -1.31% (active) |
| CC[C@]1(O)C[C@@H]2CN(CCc3c([nH]c4ccccc34)[C@@](C(=O)OC)(c3cc4c(cc3OC)N(C)[C@H]3[C@@](O)(C(N)=O)[C@H](O)[C@]5(CC)[C@@H]6C[C@@H]6CN6CC[C@]43[C@@H]65)C2)C1 | 11.9% (inactive) |
| Cn1cc(C(=O)c2nc(-c3c[nH]c4ccc(Br)cc34)no2)c2cc(F)ccc21 | 96.3% (inactive) |
| Cc1[nH]c(-c2cc(N)ccc2Cl)c2c1C(=O)CCCC2 | 32.6% (inactive) |
| Nc1nc2ncc(CCNc3ccc(C(=O)O)cc3)nc2c(=O)[nH]1 | 111% (inactive) |
| Nc1ccc(-c2cc3c(NCc4ccccc4)ncnc3s2)cc1 | 88.6% (inactive) |
| Cc1ccc2c(c1)C(=O)/C(=C/c1cccc(OCC(=O)c3ccc(Cl)cc3)c1)CS2 | 60.3% (inactive) |
| CCCCC/C(C=C(C#N)C#N)=C/c1ccccc1 | 72.6% (inactive) |
| NC(=O)c1cc(I)ccc1NC(=O)/C=C/c1ccccc1Cl | 10.6% (inactive) |
| COc1ccc(-c2cc(-c3ccc(Nc4ccnc5cc(Cl)ccc45)cc3)nc(N3CCOCC3)n2)cc1 | 44.9% (inactive) |
| Brc1ccc(-c2csc(Nc3ccccn3)n2)cc1 | 86.4% (inactive) |
| CCOc1ccc(C(C)=O)cc1NC(=O)c1cccc(-c2nnn(CC)n2)c1 | 23.8% (inactive) |
| CC(=O)OC[C@H]1O[C@H](OC(C)=O)[C@H](NC(=O)/C=C/CCl)[C@@H](OC(C)=O)[C@@H]1OC(C)=O | 80.5% (inactive) |
| O=C1CSC(=S)N1CCc1ccc(O)cc1 | 8.84% (active) |
| COc1cc2c(cc1O)CC[C@@H]1[C@@H]2CC[C@]2(C)[C@@H](NCCN(C)C)CC[C@@H]12 | -82.4% (active) |

| Compound | growth |
| --- | --- |
| CCCCN(CCCC)CCCn1c(-c2ccccc2)ccc1-c1ccccc1 | 61.7% (inactive) |
| COc1cccc(-c2nn(C(C)(C)C)cc2-c2ccnc(NCCCNS(=O)(=O)c3ccc(C)cc3)c2)c1 | 101% (inactive) |
| Cn1c(=O)c2c(nc3n(-c4ccc(Cl)cc4Cl)c(Sc4nc(-c5ccccc5)c(C#N)c(=O)[nH]4)cn23)n(C)c1=O | 84.9% (inactive) |
| CC(O)CN1CC(O)=C(c2nc3ccccc3s2)C1=N (stereo not given) | 117% (inactive) |
| CC(=O)c1cc2c(N)c(C(=O)Nc3cccc4ccccc34)sc2nc1C | 22% (inactive) |
| Oc1ccc(N=Cc2ccccc2O)cc1 | 88.8% (inactive) |
| COc1ccc(Nc2cc(C)nc(N3CCN(c4ccnc5cc(Cl)ccc45)CC3)n2)cc1 | 23.1% (inactive) |
| COC(=O)c1ccc(NC(=O)c2ccc(-c3cccc([N+](=O)[O-])c3)o2)cc1 | 102% (inactive) |
| Cn1c(NCCc2ccc(O)c(O)c2)nc2c1c(=O)n(Cc1ccc(Cl)c(Cl)c1)c(=O)n2C | 71.9% (inactive) |
| COc1cc2c(cc1-c1c(C)noc1C)ncc1nc(C3CCC(F)(F)CC3)n([C@H](C)COC(F)F)c12 | 45.4% (inactive) |
| Cc1cc(N2CCCCC2)nc(NC2CCCC(Nc3ccnc4cc(Cl)ccc34)C2)n1 (stereo not given) | -29.7% (active) |
| COc1cccc(-c2nc3sccn3c2-c2ccnc(NCCCNS(=O)(=O)c3cccc(Cl)c3)c2)c1 | 64.8% (inactive) |
| O=C(COc1cccc(/C=C2\COc3ccccc3C2=O)c1)Nc1nccs1 | -44.6% (active) |
| CCCCn1c(-c2ccc(C(=O)O/N=C(\N)c3ccc4c(c3)OCO4)cc2)nc(-c2ccccc2)c1-c1ccccc1 | 36.8% (inactive) |
| COc1ccc(-n2nc(C)c3c(Nc4ccc(NC(=O)Nc5cccc(C(F)(F)F)c5)cc4)ncnc32)cc1 | 2.78% (active) |
| O=C(C(=O)c1ccc2c(c1)OCO2)c1ccc2c(c1)OCO2 | 98.1% (inactive) |
| O=C(N=Nc1c(O)[nH]c2ccccc12)c1cc(-c2ccccc2)on1 | 101% (inactive) |
| COc1cc2c(cc1-c1c(C)noc1C)ncc1nc(C3CCCC3)n([C@H](C)COC(F)F)c12 | 45.8% (inactive) |
| CCCOc1ccc2nc(NC(=O)OC)[nH]c2c1 | 5.74% (active) |
| COc1ccc(/C=C/c2nc3ccccc3nc2/C=C/c2ccc(OC)cc2)cc1 | 99.6% (inactive) |
